Laboratory results: PubChem BioAssay (EPA / NIEHS)
Where “and” joins values, the source holds several entries; their conditions need not be identical. Identical values can stand only once. The source holds several records for some structures; these can differ, active in one and inactive in another. Calls of active or inactive are those of the source. The calls were made as follows: active = hit-call score of the fitted dose curve at least 0.9, where 1 is the maximum; inactive = score below 0.9.

Columns and labels:
[1] = read-out: Macrophage colony-stimulating factor (MCSF), CSF1 (gene 1435); test: BSK_CASM3C_MCSF: BioMAP Diversity Plus: CASM3C Assay for Macrophage colony-stimulating factor (MCSF) Biomarker Activity (AID 2283044); details: primary human coronary artery smooth muscle cells; actives raise or lower the signal;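 also: M-CSF protein amount quantified by ELISA after 24 h exposure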
[2] = read-out: Low-density lipoprotein receptor (LDLR), LDLR (gene 3949); test: BSK_CASM3C_LDLR: BioMAP Diversity Plus: CASM3C Assay for Low-density lipoprotein receptor (LDLR) Biomarker Activity (AID 2283045); details: primary human coronary artery smooth muscle cells; actives raise or lower the signal;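 also: LDLR protein level on the cell surface quantified by ELISA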
[3] = read-out: Monocyte Chemoattractant Protein-1 (MCP1), CCL2 (gene 6347); test: BSK_CASM3C_MCP1: BioMAP Diversity Plus: CASM3C Assay for Monocyte Chemoattractant Protein-1 (MCP1) Biomarker Activity (AID 2283046); details: primary human coronary artery smooth muscle cells; actives raise or lower the signal;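 also: MCP-1 level quantified by ELISA 24 h after dosing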
[4] = BSK_CASM3C_Proliferation: Cell Proliferation Assessment in the BioMAP Diversity Plus: CASM3C Assay (AID 2283047); details: primary human coronary artery smooth muscle cells;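 also: sulforhodamine B total protein stain as relative cell number at 560 nm; sub-confluent cells exposed 48 h before staining; fitted both ways against DMSO so gain or loss of cell number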
[5] = read-out: Monokine induced gamma interferon (MIG), CXCL9 (gene 4283); test: BSK_CASM3C_MIG: BioMAP Diversity Plus: CASM3C Assay for Monokine induced gamma interferon (MIG) Biomarker Activity (AID 2283048); details: primary human coronary artery smooth muscle cells; actives raise or lower the signal;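 also: MIG protein level measured by ELISA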
[6] = read-out: serum amyloid A (SAA), SAA1 (gene 6288); test: BSK_CASM3C_SAA: BioMAP Diversity Plus: CASM3C Assay for serum amyloid A (SAA) Biomarker Activity (AID 2283049); details: primary human coronary artery smooth muscle cells; actives raise or lower the signal;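 also: SAA protein level quantified by ELISA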
[7] = BSK_CASM3C_SRB: Viability Assessment in the BioMAP Diversity Plus: CASM3C Assay (AID 2283050); details: primary human coronary artery smooth muscle cells;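 also: total protein by SRB staining as cytotoxicity measure in parallel cultures; cells exposed to compound for 24 h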
[8] = read-out: Thrombomodulin, THBD (gene 7056); test: BSK_CASM3C_Thrombomodulin: BioMAP Diversity Plus: CASM3C Assay for Thrombomodulin Biomarker Activity (AID 2283051); details: primary human coronary artery smooth muscle cells; actives raise or lower the signal;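 also: thrombomodulin protein level measured by ELISA 24 h after dosing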
[9] = read-out: Tissue Factor, F3 (gene 2152); test: BSK_CASM3C_TissueFactor: BioMAP Diversity Plus: CASM3C Assay for Tissue Factor Biomarker Activity (AID 2283052); details: primary human coronary artery smooth muscle cells; actives raise or lower the signal;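 also: cell surface tissue factor protein level read by ELISA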
[10] = read-out: Interferon-gamma inducible Protein 10 (IP10), CXCL10 (gene 3627); test: BSK_hDFCGF_IP10: BioMAP Diversity Plus: hDFCGF Assay for Interferon-gamma inducible Protein 10 (IP10) Biomarker Activity (AID 2283053); details: primary human foreskin fibroblasts; actives raise or lower the signal
Procedure, shortened: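 ELISA read-out of IP-10 (CXCL10) from primary human skin fibroblasts, 24 h after compound addition. Gain or loss of signal versus DMSO baseline, bidirectional curve fitting.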

[11] = read-out: Urokinase-type plasminogen activator receptor (uPAR), PLAUR (gene 5329); test: BSK_CASM3C_uPAR: BioMAP Diversity Plus: CASM3C Assay for Urokinase-type plasminogen activator receptor (uPAR) Biomarker Activity (AID 2283054); details: primary human coronary artery smooth muscle cells; actives raise or lower the signal;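 also: cell-surface uPAR protein level quantified by ELISA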
[12] = read-out: Vascular cell adhesion molecule 1 (VCAM1), VCAM1 (gene 7412); test: BSK_CASM3C_VCAM1: BioMAP Diversity Plus: CASM3C Assay for Vascular cell adhesion molecule 1 (VCAM1) Biomarker Activity (AID 2283055); details: primary human coronary artery smooth muscle cells; actives raise or lower the signal;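 also: VCAM-1 protein level quantified by ELISA on the cells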
[13] = read-out: Collagen III, COL3A1 (gene 1281); test: BSK_hDFCGF_CollagenIII: BioMAP Diversity Plus: hDFCGF Assay for Collagen III Biomarker Activity (AID 2283056); details: primary human foreskin fibroblasts; actives raise or lower the signal
Procedure, shortened: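 Cells: human foreskin fibroblasts, primary. Dosing followed by 24 h incubation, then ELISA for collagen III. Both increases and decreases scored relative to DMSO.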

[14] = read-out: Epidermal growth factor receptor (EGFR), EGFR (gene 1956); test: BSK_hDFCGF_EGFR: BioMAP Diversity Plus: hDFCGF Assay for Epidermal growth factor receptor (EGFR) Biomarker Activity (AID 2283057); details: primary human foreskin fibroblasts; actives raise or lower the signal
Procedure, shortened: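 ELISA readout of EGFR on human dermal fibroblasts (primary foreskin cells), 24 h post-dosing; bidirectional curve fit vs DMSO baseline, gain or loss of signal scored.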

[15] = read-out: Interleukin-8 (IL8), CXCL8 (gene 3576); test: BSK_hDFCGF_IL8: BioMAP Diversity Plus: hDFCGF Assay for Interleukin-8 (IL8) Biomarker Activity (AID 2283058); details: primary human foreskin fibroblasts; actives raise or lower the signal
Procedure, shortened: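 IL-8 levels from compound-treated primary human fibroblasts were read by ELISA at 24 h, with DMSO serving as baseline for bidirectional fitting.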

[16] = BSK_hDFCGF_Proliferation: Cell Proliferation Assessment in the BioMAP Diversity Plus: hDFCGF Assay (AID 2283059); details: primary human foreskin fibroblasts;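 also: curves fitted for both rise and fall of signal versus DMSO baseline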
Procedure, shortened: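 Total protein read at 560 nm after 0.1% SRB staining of TCA-fixed human skin fibroblasts, […]. Activity is fitted in both directions relative to DMSO as baseline.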

[17] = read-out: Macrophage colony-stimulating factor (MCSF), CSF1 (gene 1435); test: BSK_hDFCGF_MCSF: BioMAP Diversity Plus: hDFCGF Assay for Macrophage colony-stimulating factor (MCSF) Biomarker Activity (AID 2283060); details: primary human foreskin fibroblasts; actives raise or lower the signal
Procedure, shortened: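 M-CSF levels, determined by ELISA, are taken at 24 h after dosing human skin fibroblasts. Responses in either direction are fitted with DMSO serving as the baseline.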

[18] = BSK_hDFCGF_SRB: Viability Assessment in the BioMAP Diversity Plus: hDFCGF Assay (AID 2283061); details: primary human foreskin fibroblasts;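 also: cells exposed to compound for 24 h before the read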
Procedure, shortened: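 Cells were dosed with test chemical, cultured 24 h, fixed with 10% TCA, then stained with 0.1% SRB and read at 560 nm. The fibroblasts were human foreskin primary cells, and DMSO served as baseline.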

[19] = read-out: TIMP metallopeptidase inhibitor 1 (TIMP1), TIMP1 (gene 7076); test: BSK_hDFCGF_TIMP1: BioMAP Diversity Plus: hDFCGF Assay for TIMP metallopeptidase inhibitor 1 (TIMP1) Biomarker Activity (AID 2283062); details: primary human foreskin fibroblasts; actives raise or lower the signal
Procedure, shortened: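 Fibroblasts from human foreskin are treated with test chemical and harvested at 24 h. TIMP-1 is quantified by ELISA, and gain or loss of signal is scored against DMSO.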

[20] = read-out: Monokine induced gamma interferon (MIG), CXCL9 (gene 4283); test: BSK_hDFCGF_MIG: BioMAP Diversity Plus: hDFCGF Assay for Monokine induced gamma interferon (MIG) Biomarker Activity (AID 2283063); details: primary human foreskin fibroblasts; actives raise or lower the signal
Procedure, shortened: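 MIG signal, determined by ELISA, reflects 24 h chemical exposure of human skin primary fibroblasts. DMSO serves as negative control and baseline.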

Measured: AC50

C=CC=CC=CCCCCC
inactive: [1] | [2] | [3] | [5] | [6] | [7] | [8] | [9] | [10] | [11] | [14] | [15] | [17] | [18] | [19] | [20]
active: [4] 5 µM | [12] 5 µM | [13] 7.41 µM | [16] 7.28 µM

C/C=C\C/C=C/CCCCCCCCOC(C)=O
active: [1] 20 µM | [4] 26.4 µM | [5] 28.5 µM | [6] 32.3 µM | [7] 36.9 µM | [9] 6.46 µM | [10] 34.3 µM | [11] 32.7 µM | [12] 23.3 µM | [13] 20 µM | [16] 29.7 µM | [17] 29.9 µM | [18] 31.7 µM | [19] 30.4 µM | [20] 28.3 µM
inactive: [2] | [3] | [8] | [14] | [15]

O=C(Cl)c1cc(C(=O)Cl)cc(C(=O)Cl)c1
active: [1] 14.5 µM | [2] 12.3 µM | [3] 32 µM | [4] 7.85 µM | [5] 29.2 µM | [6] 20 µM | [7] 15 µM | [8] 36.3 µM | [9] 20 µM | [10] 31 µM | [11] 26 µM | [12] 17.8 µM | [13] 21.4 µM | [16] 3.77 µM | [17] 13.6 µM | [18] 26.4 µM | [19] 13.7 µM | [20] 16.1 µM
inactive: [14] | [15]

CCO[Si](C)(OCC)OCC
inactive: [1] | [2] | [3] | [4] | [5] | [6] | [7] | [8] | [9] | [10] | [11] | [12] | [13] | [14] | [15] | [16] | [17] | [18] | [19] | [20]

C=CC(=O)OCC(Br)CBr (configuration not stated)
active: [1] 20 µM | [2] 36 µM | [3] 27.1 µM | [4] 28.5 µM | [5] 28 µM | [7] 28.4 µM | [8] 32.8 µM | [9] 29.1 µM | [10] 5.47 µM | [11] 28.9 µM | [12] 11.4 µM | [13] 5.82 µM | [15] 20 µM | [16] 5.47 µM | [17] 5.95 µM | [18] 9.67 µM | [19] 11.9 µM | [20] 6.57 µM
inactive: [6] | [14]

O=C(c1ccc(O)cc1)c1ccc(O)cc1O
active: [4] 15.7 µM and 10.5 µM | [12] 5.81 µM
inactive: [1] | [2] | [3] | [5] | [6] | [7] | [8] | [9] | [10] | [11] | [12] | [13] | [14] | [15] | [16] | [17] | [18] | [19] | [20]

Nc1ccc(N)c(Cl)c1
inactive: [2] | [3] | [5] | [6] | [7] | [9] | [11] | [13] | [14] | [15] | [19]
active: [1] 8.11 µM and 1.83 µM | [4] 28.7 µM | [5] 6.03 µM | [7] 16.1 µM | [8] 2.9 µM and 3.08 µM | [9] 1.13 µM | [10] 16 µM and 20.2 µM | [12] 27.2 µM and 11.1 µM | [13] 28.4 µM | [14] 21.4 µM | [16] 9.65 µM | [17] 14.9 µM and 16.5 µM | [18] 32.3 µM and 32.1 µM | [19] 34.2 µM | [20] 17.2 µM and 17.5 µM

c1ccc(-c2ccccn2)nc1
inactive: [1] | [2] | [3] | [4] | [5] | [6] | [7] | [8] | [9] | [10] | [11] | [12] | [13] | [14] | [15] | [16] | [17] | [18] | [19] | [20]

O=C(Nc1ccccc1SSc1ccccc1NC(=O)c1ccccc1)c1ccccc1
active: [4] 5.1 µM | [6] 5.22 µM | [8] 5.27 µM | [11] 5.17 µM | [12] 5.16 µM
inactive: [1] | [2] | [3] | [5] | [7] | [9] | [10] | [13] | [14] | [15] | [16] | [17] | [18] | [19] | [20]
